Measurements reported in the supplement of paper PMC11417369.
In all, about 25,000 sequences were measured (“ln(normalized median fluorescence intensity)”: median about 9.3, highest 2% from about 10 on). The list comes from a sample in which the highest values are over-represented; it also holds similar and randomly drawn sequences.

These sequences were tested on PF3D7_0420300 AP2 domain 1 (GST-tagged) (assay: gcPBM binding intensity (ln(normalized median fluorescence intensity)); higher = stronger DNA binding).
In short: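 Using an Agilent 4 × 180k array, primer-extended double-stranded 36-bp intergenic genomic probes and negative controls were exposed for 1 h to GST-fused P. falciparum DNA-binding domains expressed in E. coli. Binding was carried out in 1× PBS with 1% milk, 0.2 mg/ml BSA, 0.5% salmon testes DNA and 0.03% Triton X-100, and protein was detected with Alexa488 anti-GST antibody and a 488 nm scan. Binding intensity is the highest Masliner-normalised natural-log median intensity across replicate spots of either probe orientation.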

Sequence | gcPBM binding intensity (ln)
ATAAATAAAGGACACACACACACACTAATAAAAAAA [CACACA_site8840] | 10.3
GTAAGAAACAGACACACACACATATATATATATATA [CACACA_site794] | 9.79
TTAATGGAAAAATAGGCACACACACCGATATACATA [CACACA_site8356] | 9.94
TATTTATTAAAACACACACACACACCGACAAAATAA [CACACA_site4293] | 10.1
TATATACAGAAACACACACACACATATATATATATA [CACACA_site2247] | 10.1
ACATTTATATATAATTGTACCCTACATTCTCTTTTT [XGTACX_site189] | 9.5
AATATAAATAAAAACACACACACACGGATATTTATA [CACACA_site7134] | 10.3
TATAAACATTATAAATGTACAAATATATATATATAT [XGTACX_site3218] | 9.28
TATATACATACATATACACACATATATATATATATA [CACACA_site401] | 9.44
TACATATATTATTGCACACATATAAAATACCCCCAA [CACACA_site3895] | 9.82
TATACATACAGACCCACACACAAAAAAAAAAAAAAA [CACACA_site6536] | 9.38
GTAGTCCAAAAAAAGCGTACACAGAAAAAAAAAAAA [XGTACX_site4273] | 9.14
TAAAGGCAAACAAACACACACACATATATACCTATA [CACACA_site7078] | 9.91
TTCATTCAAATTAACGTGCACATTATTAGTAAAAAC | 9.08
ACATATTATAGGAATACACACAAAAACTTATCGGTA [CACACA_site7587] | 9.87
TCATTTCACAAACACACACACACAATATATTTCCTT [CACACA_site3905] | 10.1
TAAATATATAAATACACACAAACATACATATATATA [CACACA_site4050] | 9.88
ATATAATTATAAAATAAACACACATATATATTTATA [CACACA_site8039] | 9.48
TTCTTACATGAGTGTACACACTTTTTTTCAGAAAAT [CACACA_site4215] | 9.19
AAAAAAAAAAGACACACACACAATAGTATATAAATC [CACACA_site6579] | 10.2
TTAATATATTAAATCTTACACACTAAAAAATATGTA [CACACA_site307] | 9.16
CACACGCACGAACACACACACACACGCATATAAATA [CACACA_site6302] | 10.3

Sequence | gcPBM binding intensity (ln)
TATTAATATATAGTAGTGCAATAAAGATATACTGAA | 9.39
GTTAATATACATAAACGTACAGAATTATTATGAGTT [XGTACX_site5185] | 9.13
TTAATATAACTTTTTGCACACTTAATTTTTTTTTTT [CACACA_site3364] | 9.44
TTTTTATGTAGAATTTTTTTATTTTTTCAAAATGGA [CACACA_negctrl_site166] | 8.69
TACTTACAGATAATAACACACAAGAAAAAAATAAAA [CACACA_site4716] | 9.8
AAAAAAATGAAACACACACACACATATATATATATA [CACACA_site1043] | 9.93
AAGATAAAATAATAAAGTACACATATAAATTGAAAA [XGTACX_site2113] | 9.42
ACATCGATTTATATTCTGCACTGAAGAAACTACAAC [GTGCAC_site9967] | 9.32
ATTTTTTGGAAAAGAAGTACAATGGATTTATACGTT [XGTACX_site891] | 9.09
CATACATACGGACACACACACATATATATATATATA [CACACA_site5598] | 9.97
ACAAAATATACAAAATGTACAAAATTTACAAAATAT [XGTACX_site6466] | 9.43
ATATATATATATGTATGTACATATTTTTTTTAACAC [XGTACX_site8475] | 9.24
TATTTTTCCATATGCACACACACCGTATATATAATA [CACACA_site1127] | 10
TTTCGATTAAAAATTGTACAATATAAGGAGCACACA [GTGCAC_negctrl_site476] | 9.31
CATATATATATATATACACACATATATATTTTCTTT [CACACA_site1457] | 9.46
AATATAAATAAAAACACACACACACCCATATATATA [CACACA_site2267] | 10.1
TACATAAATTAAAACACACACACACTAATAAAAAAA [CACACA_site8712] | 10.1
CCCACAGACGGACACACACACACATATATATATATA [CACACA_site4352] | 10.1
AAAAAAAAAAAAAACACACACACACCCAAATATATA [CACACA_site1169] | 10.1
TTATTTTTTAAAAGTAGTACAAATTTTTATAGAAAA [XGTACX_site7407] | 8.46
ACAAAAAAAAAAAAAATACACACACATAAAAAAAAA [TGCATGCA_negctrl_site333] | 9.72
TATATTAAACCATGTAGTACCTTGAATAAATATTAT [XGTACX_site8254] | 9.23

Sequence | gcPBM binding intensity (ln)
ATATATATATATATATATATATATATATATTATATA [XGTACX_negctrl_site48] | 8.89
AAATAGAAAAAATATACACACACTTATTAAATAAAA [CACACA_site3313] | 9.86
ATAATAATTAACCTATGTACATAGGAAAGTCATAAA [XGTACX_site4387] | 9.29
TTAACAAATGGACACACACACACACCCAAAAAAAAA [CACACA_site4443] | 9.91
TATAAATATATATACACACACACATTAATACATATA [CACACA_site3488] | 10.2
TATTGTAGAGGCAAAAGTACACATTTAATAATTTCC [XGTACX_site1151] | 9.23
AATAGAGTTGAATGCACACATACAAATTTTTAGTTT [CACACA_site3564] | 9.33
AGTTAATGAATAGGCACACATATATCTGTATAAATA [CACACA_site4448] | 9.47
TATGTGAATATAATCACACACAATACGGAAACCCAC [CACACA_site2725] | 9.77
TATATATACAGACACATACACACAAATAAAAAAACA [CACACA_site3413] | 10.1
AAAAAATAAATAAATACACACAAATCTATATTTATA [CACACA_site7243] | 9.51
AACATACACATATACACACACACATATATACCTATA [CACACA_site6643] | 10.4
CACAAAAATAAACACACACACATATATATTTATTAT [CACACA_site5923] | 10.2
TTTTAACATAGAAGTACACACATATAATCAATCATA [CACACA_site5313] | 9.6
TAACCATACATACATACACACACACCCACATATATA [CACACA_site8951] | 10.1
TAGTATAATATGAACACACACACACGCACAAAAAAA [CACACA_site7035] | 10.1
AATACACCCAGACACACACACAAAAAAAAAAAAAAA [CACACA_site513] | 9.51
AATAAATATAAAAATGCACACACACTAATAAAAAAA [CACACA_site8201] | 10.2
ATTATTACTATATGTGTACACATCAACTGGTTTGAT [CACACA_site5563] | 9.39
AAAAAAAAAAAACACACACACACATAAATATATATA [CACACA_site149] | 10.2
AAAAAAAAAAAACACACACACAATAGTATATAAATC [CACACA_site956] | 10.3
TATACCTATAAATACACACACATATAAATAAATATA [CACACA_site6153] | 9.99

Sequence | gcPBM binding intensity (ln)
TGTAAATTTGGCATCACACATAAATAAACATATAAA [CACACA_site4497] | 9.4
CTTGTCATTGGGCACACACACATGTATAGGTTATTA [CACACA_site3058] | 9.7
GGTACATACAAACACACACACAAAAAAAAAAAAATA [CACACA_site1577] | 9.91
ATTATATTAATTTATAGTACAATATTTATATATATG [XGTACX_site4668] | 9.2
CATACATACAAACACACACACATATATATATATATA [CACACA_site43] | 9.86
CACAGACACGGACACACACACACACCCAGACACATA [CACACA_site4357] | 10.2
CATATATAGATATATACACACATACATACATACATA [CACACA_site7748] | 9.59
AAGTAATTTGTTGACACACACACACGCATACCTATA [CACACA_site7140] | 10.2
TTTATTTTATCATTTGCACACGCACGCCCACATAAA [CACACA_site353] | 9.4
AGATAAAATATATACACACACATAAATACGTACAAA [CACACA_site1086] | 10.1
AAAAAAAAAAAACACACACACACACTAATACATACA [CACACA_site8135] | 10.1
GTTCATAAATTAAACACACACACACGGCTGGATACC [CACACA_site7545] | 10.1
GCATACATCAAGCACACACACACACGCACACGCACA [CACACA_site6311] | 10.3
AATAAACATAAATACACACACAAAAAAAAAAACATA [CACACA_site4396] | 10.3
TTTCTAATTTATATCACACACATATTTATATAGTAA [CACACA_site6813] | 9.41
AAAGAAATGAAATATACACACATACATATATACATA [CACACA_site9335] | 9.81
TCATAAATGAAACACACACACACATCTGGATACCCC [CACACA_site3332] | 10.1
TTTTCTTTCTTGTTTCGTATATTATAAAAAAAAAAG [CACACA_negctrl_site854] | 8.96
TACATACACAGACACACACACATATATATATATATA [CACACA_site3557] | 9.89
GCAAATCTTATATGAAGTACATATCTTATAAATAAA [XGTACX_site6903] | 8.96
CACTAAAATAGACACACACACACACGGATATAAATA [CACACA_site7873] | 10.3
TATATATATATATATACACACATATATATAAATATA [CACACA_site2035] | 9.2
